Measurements published in PubChem BioAssay AID1159580 (chemical genetic matrix, 2015).
Among all 5,500 compounds or so, about 2,000 (36%) were called active. Another 18% or so got no clear call; they are omitted. Cut-off read from the data, not from the text of the source: active = normalized growth mostly below about 0.91 (no sharp cut-off); inconclusive = no clear call, values can overlap the other calls; inactive = mostly above about 0.92. This is one part of the list.

Test: chemical genetic growth profiling, strain panel (AID 1159580);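 note: tested at 20 µM; growth read once vehicle control cultures reached saturation at 30 °C; 1 = growth at the plate median or of vehicle wells; lower values mean less growth of the strain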
Details: S. cerevisiae deletion strains, growth OD

Measured: normalized growth

CN(C)CC/C=C1\c2ccccc2COc2ccccc21
inactive: locus YAL013W, strain DEP1, active compounds read low 0.998 | locus YAL040C, strain CLN3, active compounds read low 0.997 | locus YCL061C, strain MRC1 (second series), active compounds read low 0.992 | locus YDR150W, strain NUM1, active compounds read low 1.01 | locus YDR363W, strain ESC2, active compounds read low 0.944 | locus YER002W, strain NOP16, active compounds read low 1.01 | locus YGR078C, strain PAC10, active compounds read low 1.01 | locus YJR075W, strain HOC1, active compounds read low 0.952 | locus YMR263W, strain SAP30, active compounds read low 0.991 | locus YNL128W, strain TEP1, active compounds read low 1.01 | locus YNL153C, strain GIM3, active compounds read low 1.03 | locus YNL175C, strain NOP13, active compounds read low 1.02 | locus YNL197C, strain WHI3, active compounds read low 1 | locus YNL224C, strain SQS1, active compounds read low 1.03 | locus YOR083W, strain WHI5 (second series), active compounds read low 0.997
